Experimental findings from PubChem BioAssay (Tox21) are described below.

Each structure is given as a SMILES string. Values without a mark were called inactive. Inconclusive results are not listed. Activity calls are given as the source filed them. Unless noted, calls follow the shape of the dose curve; as a rule, active = well fitted curve in the direction sought with a large enough effect in the repeat runs; inconclusive = weak or mixed curves; inactive = no such curve, though single readings can be large; an effect the other way counts as inactive or inconclusive.

Assay [1] is described as follows: Caspase-3/7 induction in HepG2 cells by small molecules, qHTS assay (AID 1346978). Also: nearly all actives have a fitted effect of over 15% in size. The method in brief: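 Caspase-3/7 induction was measured by Caspase-Glo 3/7 luminescence (30 min, room temperature) after a 17 hr compound exposure of wild-type HepG2 cells seeded at 2,000 per well and pre-incubated 5 hr.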
In general terms: Quantitative high-throughput screening tests each substance at several concentrations.

A short description of assay [2]: Caspase-3/7 induction in CHO-K1 cells by small molecules, qHTS assay (AID 1346980). Also: nearly all actives have a fitted effect of over 15% in size. In a few lines:
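Luminescent Caspase-Glo 3/7 read (30min, room temperature) quantified apoptosis induction. Cells were wild-type CHO-K1, treated with compound for 17hr at 37 C and 5% CO2.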

Assay [3] can be described thus: Caspase-3/7 induction in HepG2 cells by small molecules, qHTS cell viability counter screen (AID 1346981). Also: series mostly up to about 92 µM; nearly all actives have a fitted effect of over 30% in size. The method in brief:
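Multiplexed with the caspase-3/7 assay: HepG2 cells, 16 hr compound treatment, CellTiter-Fluor viability detection by fluorescence.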

Assay [4] addresses Nuclear receptor subfamily 1 group I member 2 (Homo sapiens) (UniProt O75469). Nature of the assay: Human pregnane X receptor (PXR) small molecule agonists, qHTS assay (AID 1346982). Also: nearly all actives have a fitted effect of over 35% in size. The method in brief: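 We seeded PXR-Luc HepG2 cells in assay medium containing 5% charcoal-stripped FBS, added compounds 5 hr later, incubated 24 hr, and read luminescence with ONE-Glo reagent.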

Assay [5] deals with Acetylcholinesterase (Homo sapiens) (UniProt P22303). Nature of the assay: Acetylcholinesterase (AChE) small molecule antagonists: colormetric cell-based qHTS assay (AID 1347395; calls by dose curve; also: nearly all actives have a fitted effect of over 30% in size). The method in brief: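 AChE inhibition read colorimetrically via DTNB–thiocholine in SH-SY5Y cells. Compound 30 min, substrate 90 min, both 37 C.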
Acetylcholinesterase (Homo sapiens), sequence (P22303 whole entry, looked up): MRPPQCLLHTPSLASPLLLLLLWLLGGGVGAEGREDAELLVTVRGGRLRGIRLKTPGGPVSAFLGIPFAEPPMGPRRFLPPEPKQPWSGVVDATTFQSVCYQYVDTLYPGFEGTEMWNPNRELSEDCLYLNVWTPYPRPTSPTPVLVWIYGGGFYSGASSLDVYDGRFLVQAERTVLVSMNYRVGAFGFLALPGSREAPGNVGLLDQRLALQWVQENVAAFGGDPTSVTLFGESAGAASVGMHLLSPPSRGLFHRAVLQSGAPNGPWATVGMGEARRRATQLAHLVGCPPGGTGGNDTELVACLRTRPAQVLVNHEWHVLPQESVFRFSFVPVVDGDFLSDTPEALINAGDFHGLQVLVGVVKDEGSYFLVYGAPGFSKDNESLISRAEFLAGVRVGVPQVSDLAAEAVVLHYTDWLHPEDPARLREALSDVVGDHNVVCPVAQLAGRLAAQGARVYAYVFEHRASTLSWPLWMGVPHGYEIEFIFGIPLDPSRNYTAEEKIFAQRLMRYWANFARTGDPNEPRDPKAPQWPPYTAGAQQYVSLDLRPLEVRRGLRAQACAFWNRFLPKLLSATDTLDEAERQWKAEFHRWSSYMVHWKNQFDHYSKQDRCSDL
For assay [6] the target is unchanged. As to the kind of experiment: Acetylcholinesterase (AChE) small molecule antagonists: enzyme-based qHTS assay (AID 1347397; calls by dose curve; also: nearly all actives have a fitted effect of over 55% in size). The settings on record: Potency: AChE enzyme activity inhibition; outcome: AChE enzyme activity inhibition. The method in brief: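 rhAChE 50 mU/mL (dispensed) + cpd or DMSO, 30 min RT; add DTNB/acetylthiocholine cocktail, 10 min RT; colorimetric thiocholine readout. qHTS, 1536-well format.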

For assay [7] the target is unchanged. Nature of the assay: Acetylcholinesterase (AChE) small molecule antagonists: enzyme-based qHTS assay with human liver microsomes (AID 1347399; calls by dose curve; also: nearly all actives have a fitted effect of over 60% in size). The settings on record: Potency: qHTS inhibition; outcome: qHTS inhibition. In a few lines: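 Recombinant human AChE (50 mU/mL in the enzyme mix) and human liver microsomes (0.25 mg/mL final) were preincubated with compound and NADPH (0.25 mg/mL final) for 30 min at 37 C. Acetylthiocholine/DTNB was then added; thiocholine was read colorimetrically after 10 min at room temperature.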

The target of assay [8] is Cytochrome P450 2D6 (Homo sapiens) (UniProt P10635). Nature of the assay: Cytochrome P450 Family 2 Subfamily D Member 6 (CYP2D6) small molecule antagonists: luciferase reporter qHTS assay (AID 1671196). Also: nearly all actives have a fitted effect of over 50% in size. Also: potency is read from the fitted curve at half-maximal effect. As to activity change, negative = inhibition: series mostly up to about 120 µM. In a few lines: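 Luminescence (RLU), read 20 min after detection reagent, indicated CYP2D6 conversion of proluciferin to luciferin during a 1 h NADPH-dependent reaction at room temperature.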
Cytochrome P450 2D6 (Homo sapiens), sequence (P10635 whole entry, looked up): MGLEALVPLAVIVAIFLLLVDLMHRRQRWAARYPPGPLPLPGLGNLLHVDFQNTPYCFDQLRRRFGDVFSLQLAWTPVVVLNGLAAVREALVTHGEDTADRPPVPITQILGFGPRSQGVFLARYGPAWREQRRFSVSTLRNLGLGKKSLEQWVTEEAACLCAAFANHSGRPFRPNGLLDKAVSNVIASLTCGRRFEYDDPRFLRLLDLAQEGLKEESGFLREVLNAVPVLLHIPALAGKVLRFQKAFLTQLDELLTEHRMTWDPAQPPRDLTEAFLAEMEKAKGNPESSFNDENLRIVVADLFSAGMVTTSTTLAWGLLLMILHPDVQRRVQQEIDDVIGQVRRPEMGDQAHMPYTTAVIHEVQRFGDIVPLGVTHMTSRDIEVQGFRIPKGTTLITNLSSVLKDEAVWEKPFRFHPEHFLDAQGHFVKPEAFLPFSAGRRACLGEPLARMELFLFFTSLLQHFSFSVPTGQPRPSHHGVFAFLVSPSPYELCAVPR
In general terms: Reporter assays use an easily measured gene product as a stand-in for the process of interest.

The target of assay [9] is Cytochrome P450 2C19 (Homo sapiens) (UniProt P33261). As to the kind of experiment: Cytochrome P450 Family 2 Subfamily C Member 19 (CYP2C19) small molecule antagonists: luciferase reporter qHTS assay (AID 1671197). Also: nearly all actives have a fitted effect of over 65% in size. Also: potency is read from the fitted curve at half-maximal effect. As to activity change, negative = inhibition: series mostly up to about 120 µM. The method in brief:
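Enzyme-substrate mix with proluciferin substrate (P450-Glo CYP2C19 system) preincubated with compounds 10 min at room temperature; NADPH regeneration solution added, 37C for 1 h; detection reagent stops reaction, luminescence read after 20 min. Ketoconazole positive control.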

For assay [10], the target named is Cytochrome P450 2C9 (Homo sapiens) (UniProt P11712). As to the kind of experiment: Cytochrome P450 Family 2 Subfamily C Member 9 (CYP2C9) small molecule antagonists: luciferase reporter qHTS assay (AID 1671198). Also: nearly all actives have a fitted effect of over 50% in size. Also: potency is read from the fitted curve at half-maximal effect. As to activity change, negative = inhibition: series mostly up to about 120 µM. The method in brief: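 Enzyme-substrate mix preincubated with compound 10 min at room temperature; reaction started with NADPH regeneration solution, 1 h 37C. Luminescent luciferin product read after 20 min detection reagent.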
Cytochrome P450 2C9 (Homo sapiens), sequence (P11712 whole entry, looked up): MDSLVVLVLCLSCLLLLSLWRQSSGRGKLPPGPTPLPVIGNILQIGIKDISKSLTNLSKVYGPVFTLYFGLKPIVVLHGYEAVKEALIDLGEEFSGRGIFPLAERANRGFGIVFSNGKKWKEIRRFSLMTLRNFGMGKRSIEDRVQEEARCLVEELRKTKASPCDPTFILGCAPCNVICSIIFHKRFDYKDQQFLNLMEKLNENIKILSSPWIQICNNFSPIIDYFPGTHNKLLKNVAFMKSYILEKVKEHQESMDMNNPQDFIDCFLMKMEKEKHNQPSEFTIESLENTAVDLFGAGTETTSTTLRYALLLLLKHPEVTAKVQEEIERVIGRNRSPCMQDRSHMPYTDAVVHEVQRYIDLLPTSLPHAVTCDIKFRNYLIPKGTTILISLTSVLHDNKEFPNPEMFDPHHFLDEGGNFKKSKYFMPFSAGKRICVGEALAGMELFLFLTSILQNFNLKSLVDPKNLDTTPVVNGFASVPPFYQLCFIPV

In assay [11] the target is Cytochrome P450 1A2 (Homo sapiens) (UniProt P05177). As to the kind of experiment: Cytochrome P450 Family 1 Subfamily A Member 2 (CYP1A2) small molecule antagonists: luciferase reporter qHTS assay (AID 1671199). Also: nearly all actives have a fitted effect of over 50% in size. Also: potency is read from the fitted curve at half-maximal effect. As to activity change, negative = inhibition: series mostly up to about 120 µM. In a few lines: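 CYP1A2 turnover of a luminogenic substrate was quantified after 1 h with NADPH regeneration at room temperature. Furafylline served as positive control.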
Cytochrome P450 1A2 (Homo sapiens), sequence (P05177 whole entry, looked up): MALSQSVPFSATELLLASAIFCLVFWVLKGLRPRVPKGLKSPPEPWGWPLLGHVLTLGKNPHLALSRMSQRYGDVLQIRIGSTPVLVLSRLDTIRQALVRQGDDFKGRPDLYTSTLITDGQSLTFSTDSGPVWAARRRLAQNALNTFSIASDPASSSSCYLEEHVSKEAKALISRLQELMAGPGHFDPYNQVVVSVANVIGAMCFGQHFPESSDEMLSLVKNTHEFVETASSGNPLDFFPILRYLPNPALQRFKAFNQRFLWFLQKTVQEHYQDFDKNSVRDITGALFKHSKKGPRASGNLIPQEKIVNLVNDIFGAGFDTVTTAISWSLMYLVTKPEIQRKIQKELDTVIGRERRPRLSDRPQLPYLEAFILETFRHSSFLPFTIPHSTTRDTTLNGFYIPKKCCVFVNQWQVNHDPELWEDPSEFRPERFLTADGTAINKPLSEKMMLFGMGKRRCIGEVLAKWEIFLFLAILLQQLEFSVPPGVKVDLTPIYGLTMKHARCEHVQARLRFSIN

Assay [12] concerns the target Voltage-gated inwardly rectifying potassium channel KCNH2 (Homo sapiens) (UniProt Q12809). Nature of the assay: Human Ether-a-go-go-Related Gene (hERG) channel small molecule antagonists: fluorescence cell-based qHTS assay (AID 1671200).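 Also: hERG-expressing U2OS cells given a thallium stimulus after FluxOR II dye loading; series mostly up to about 77 µM; nearly all actives have a fitted effect of over 50% in size.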 The method in brief:
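Kinetic two-minute fluorescence traces, sampled at 1 s, were collected following thallium stimulus of U2OS cells (1000 per well) that had been cultured overnight at 37 C and loaded with FluxOR II.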
For orientation: hERG is a cardiac potassium channel; its block is linked to QT prolongation.

The nature of assay [13]: Human pregnane X receptor (PXR) small molecule agonists, qHTS cell viability counter screen (AID 1346977). Also: nearly all actives have a fitted effect of over 50% in size. The method in brief:
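Tox21 qHTS format; PXR-Luc HepG2, 2,000/well, charcoal-stripped FBS 5%. Cpd exposure 24hr. Read: CellTiter-Fluor fluorescence, multiplexed with luciferase.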

In assay [14] the target is Acetylcholinesterase (Homo sapiens) (UniProt P22303). Nature of the assay: Acetylcholinesterase (AChE) small molecule antagonists: fluorescence cell-based qHTS assay (AID 1347398; calls by dose curve; also: nearly all actives have a fitted effect of over 50% in size). Particulars: Potency: AChE activity; outcome: AChE activity. The method in brief:
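Read-out is Thiolite Green fluorescence at Ex/Em = 490/520 nm, formed by reaction with thiocholine released when cellular AChE in SH-SY5Y cells hydrolyzes acetylthiocholine. Compounds were preincubated 30 min at 37 C before substrate.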

For assay [15], the target named is Cytochrome P450 3A4 (Homo sapiens) (UniProt P08684). As to the kind of experiment: Cytochrome P450 Family 3 Subfamily A Member 4 (CYP3A4) small molecule antagonists: luciferase reporter qHTS assay (AID 1671201). In a few lines: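 Proluciferin-to-luciferin conversion by CYP3A4, NADPH-regenerated, 1 h RT; luminescence read as RLU. Ketoconazole as control.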
Cytochrome P450 3A4 (Homo sapiens), sequence (P08684 whole entry, looked up): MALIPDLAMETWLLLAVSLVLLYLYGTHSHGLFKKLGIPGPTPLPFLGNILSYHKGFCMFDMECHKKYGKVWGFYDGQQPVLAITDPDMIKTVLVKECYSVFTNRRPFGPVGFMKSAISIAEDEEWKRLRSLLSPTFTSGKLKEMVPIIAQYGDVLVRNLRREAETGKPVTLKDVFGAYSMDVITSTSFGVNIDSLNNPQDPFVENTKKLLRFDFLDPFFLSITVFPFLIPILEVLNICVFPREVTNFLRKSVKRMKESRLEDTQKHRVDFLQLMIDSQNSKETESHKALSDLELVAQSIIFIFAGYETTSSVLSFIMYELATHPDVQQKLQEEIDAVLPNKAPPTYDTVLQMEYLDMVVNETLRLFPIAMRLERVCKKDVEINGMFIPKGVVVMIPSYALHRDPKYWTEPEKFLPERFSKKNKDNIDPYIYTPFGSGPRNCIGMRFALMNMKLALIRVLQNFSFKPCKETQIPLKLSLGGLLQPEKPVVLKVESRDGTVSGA
Assay [16] is described as follows: Caspase-3/7 induction in CHO-K1 cells by small molecules, qHTS cell viability counter screen (AID 1346979). Also: nearly all actives have a fitted effect of over 35% in size. In a few lines: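 CellTiter-Fluor viability check, qHTS format: wild-type CHO-K1, 16hr compound treatment, 1hr reagent incubation, fluorescence read.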
For assay [17], the target named is Nuclear receptor subfamily 1 group I member 2 (Rattus norvegicus) (UniProt Q9R1A7). As to the kind of experiment: Rat pregnane X receptor (rPXR) activation by small molecules, qHTS assay (AID 1346983). Also: nearly all actives have a fitted effect of over 20% in size. Particulars: rPXR luciferase reporter cells, One-Glo luminescence, 24 h; stronger effect = higher value. In a few lines: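 Luminescent readout (One-Glo luciferase, 30 min room temperature) followed 24 hr compound treatment at 37 C of rPXR cells plated 2,000 per well and preincubated 5hr; qHTS format with compounds delivered in DMSO.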

The target of assay [18] is Nuclear receptor subfamily 1 group I member 2 (Homo sapiens) (UniProt O75469). Nature of the assay: Human pregnane X receptor (PXR) activation by small molecules, qHTS assay (AID 1346985). Also: nearly all actives have a fitted effect of over 40% in size. The method in brief:
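DPX-2 cells (HepG2 co-transfected with a PXR response element and a CYP3A4-promoter luciferase construct) were seeded at 2,000 per well, rested 5 hr at 37C, then exposed to DMSO-dissolved compounds for 24 hr. Activation was read as luciferase luminescence.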
% is scaled to controls: 0 for no effect and ±100 for the full control effect.

Cytochrome P450 2C19 (Homo sapiens), sequence (P33261 whole entry, looked up): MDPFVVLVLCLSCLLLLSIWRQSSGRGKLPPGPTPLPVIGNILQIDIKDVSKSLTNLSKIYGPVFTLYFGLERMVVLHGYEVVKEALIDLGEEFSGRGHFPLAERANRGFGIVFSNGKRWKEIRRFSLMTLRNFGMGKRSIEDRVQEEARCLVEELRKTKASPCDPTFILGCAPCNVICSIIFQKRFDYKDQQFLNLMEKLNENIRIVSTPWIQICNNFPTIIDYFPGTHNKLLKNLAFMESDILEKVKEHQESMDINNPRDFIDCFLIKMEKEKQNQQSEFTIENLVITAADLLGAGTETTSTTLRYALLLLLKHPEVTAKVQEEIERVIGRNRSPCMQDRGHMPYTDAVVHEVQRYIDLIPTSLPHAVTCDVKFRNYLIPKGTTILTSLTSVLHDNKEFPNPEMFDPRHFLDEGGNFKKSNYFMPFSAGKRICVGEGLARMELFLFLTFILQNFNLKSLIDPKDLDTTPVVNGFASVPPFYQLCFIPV
Nuclear receptor subfamily 1 group I member 2 (Homo sapiens), sequence (O75469 whole entry, looked up): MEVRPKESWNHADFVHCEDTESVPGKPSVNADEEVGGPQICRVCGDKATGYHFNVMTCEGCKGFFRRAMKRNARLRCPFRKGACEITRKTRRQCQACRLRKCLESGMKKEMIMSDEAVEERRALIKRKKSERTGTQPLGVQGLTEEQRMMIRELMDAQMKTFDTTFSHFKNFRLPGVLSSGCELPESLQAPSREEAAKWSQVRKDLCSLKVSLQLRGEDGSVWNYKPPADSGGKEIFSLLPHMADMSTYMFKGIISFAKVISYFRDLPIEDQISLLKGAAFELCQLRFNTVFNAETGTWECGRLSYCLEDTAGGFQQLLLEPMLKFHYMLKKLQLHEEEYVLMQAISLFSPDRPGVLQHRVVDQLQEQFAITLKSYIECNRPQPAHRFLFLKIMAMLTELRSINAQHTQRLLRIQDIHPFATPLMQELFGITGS
Voltage-gated inwardly rectifying potassium channel KCNH2 (Homo sapiens), sequence (Q12809 whole entry, looked up): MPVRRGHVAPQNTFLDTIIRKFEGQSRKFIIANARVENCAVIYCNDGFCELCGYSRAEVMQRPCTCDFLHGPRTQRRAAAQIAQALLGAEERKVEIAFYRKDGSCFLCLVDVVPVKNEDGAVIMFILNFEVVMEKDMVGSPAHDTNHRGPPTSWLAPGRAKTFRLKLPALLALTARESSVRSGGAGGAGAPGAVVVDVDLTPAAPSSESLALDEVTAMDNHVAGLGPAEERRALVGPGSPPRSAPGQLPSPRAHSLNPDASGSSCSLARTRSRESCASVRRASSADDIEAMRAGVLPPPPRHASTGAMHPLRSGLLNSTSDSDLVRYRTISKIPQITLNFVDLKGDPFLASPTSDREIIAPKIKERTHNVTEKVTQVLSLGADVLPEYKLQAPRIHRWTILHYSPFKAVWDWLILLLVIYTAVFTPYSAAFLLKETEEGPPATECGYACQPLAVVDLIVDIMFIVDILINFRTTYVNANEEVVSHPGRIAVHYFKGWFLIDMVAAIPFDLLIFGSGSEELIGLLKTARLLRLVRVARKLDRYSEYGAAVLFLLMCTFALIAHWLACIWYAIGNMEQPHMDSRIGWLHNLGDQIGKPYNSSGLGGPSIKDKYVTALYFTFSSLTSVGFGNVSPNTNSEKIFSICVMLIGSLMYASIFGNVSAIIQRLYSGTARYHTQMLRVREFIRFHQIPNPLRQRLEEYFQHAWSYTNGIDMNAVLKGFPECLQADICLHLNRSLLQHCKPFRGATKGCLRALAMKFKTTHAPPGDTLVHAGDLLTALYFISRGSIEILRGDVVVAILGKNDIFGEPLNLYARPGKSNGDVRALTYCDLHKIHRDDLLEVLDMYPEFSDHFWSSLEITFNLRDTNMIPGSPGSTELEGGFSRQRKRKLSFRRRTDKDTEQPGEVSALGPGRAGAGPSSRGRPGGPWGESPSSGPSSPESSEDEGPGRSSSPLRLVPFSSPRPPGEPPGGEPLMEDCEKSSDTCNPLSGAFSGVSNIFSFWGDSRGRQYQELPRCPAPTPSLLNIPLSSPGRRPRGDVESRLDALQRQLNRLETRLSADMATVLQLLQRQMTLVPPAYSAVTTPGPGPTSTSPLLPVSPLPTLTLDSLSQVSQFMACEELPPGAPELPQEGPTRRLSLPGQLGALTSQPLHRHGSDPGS

On to `CC[C@H](O)C(C[C@H](C)N(C)C)(c1ccccc1)c1ccccc1`, for which the result in [1] and in [2] was inactive. For the same compound, the Potency result in assay [3], in [4], in [5], in assay [6], in assay [7] and in [9] was “inactive” in each case. The Potency entry in assay [10], in [11] and in assay [12] was “inactive” in each case. Besides, the Potency in assay [8] was 1.44 µM (active).

As for `Brc1c(Br)c(Br)c(Br)c(Br)c1Br`, the activity change, negative = cytotoxicity was 1.06% [at 8.39 µM] in assay [13] and 7.69% [at 8.39 µM] in [3]. The caspase activation in assay [1] is 0.467% [at 8.39 µM]. Further, the caspase-3/7 activation in [2] is -0.0086% [at 8.39 µM]. Also, the activation in assay [4] is 1.3% [at 8.39 µM]. Also, the activity, negative = inhibition in assay [5] was -5.69% [at 10.5 µM]. The activity change, negative = inhibition in assay [6] was -2.31% [at 10.5 µM]; in assay [14], -32.6% [at 10.5 µM]; in assay [7] it was -0.832% [at 10.5 µM]; in assay [8], -1.47% [at 10.5 µM]; in [9] it was -0.615% [at 10.5 µM]; in assay [10], 0.0091% [at 10.5 µM]. The activity change, negative = inhibition in assay [12] was 19.9% [at 6.97 µM]; in [15] it was 2.63% [at 10.5 µM].

Take `O=c1[nH]oc2c1CCNC2`: the Potency entry in assay [13], in assay [3], in assay [4], in assay [5], in [6] and in assay [7] was “inactive” throughout. For the same compound, the Potency entry in assay [9], in assay [10], in assay [11], in [12] and in assay [15] was “inactive” each time. For the same compound, the compound was called inactive in assay [1] and in [2].

On to `C#CC(C)(C)O`, for which the Potency entry in assay [13], in assay [16], in [3], in [5], in assay [6] and in assay [14] was “inactive” each time. Moreover, the Potency result in [7], in assay [8], in [9], in [10], in [12] and in assay [15] was “inactive” in each case. Also, the compound was classed as inactive in [1] and in assay [2].

Turning to `COc1cc(CCN)cc(OC)c1OC`, the Potency entry in [13], in assay [16], in [3], in [4], in assay [5] and in assay [14] was “inactive” each time. For the same compound, the Potency result in assay [7], in assay [9], in assay [10], in [12] and in assay [15] was “inactive” each time. Further, in assay [2], the compound was called inactive. Also, the Potency in assay [11] is 38.7 µM (active).

`CC(C)(O)C(Cl)(Cl)Cl`: the Potency result in assay [13], in assay [3], in assay [4], in assay [18], in assay [5] and in [6] was “inactive” each time. In addition, the Potency entry in assay [14], in assay [7], in [8], in [9], in assay [10] and in [11] was “inactive” each time. Also, the Potency entry in assay [12] and in assay [15] was “inactive” in each case. Moreover, the outcome in [1] and in [2] was inactive. Moreover, in [17], the max activation is -2.13%.

For the compound `CCOC(=O)NC(C)(C)Cc1ccc(Cl)cc1`, the Potency result in assay [13], in assay [16], in assay [3], in [4], in assay [5] and in assay [6] was “inactive” each time. Besides, the Potency entry in [14], in assay [12] and in assay [15] was “inactive” in each case. Besides, in assay [2], the compound was called inactive. Besides, the Potency is 4.36 µM (active) in assay [9], 15.5 µM (active) in assay [10] and 6.45 µM (active) in assay [11].
